In PubChem BioAssay AID1159580 (chemical genetic matrix, 2015):
Hit rate of the full screen: of about 5,500 compounds, about 2,000 (36%) were called active. Inconclusive results (about 18%) are left out. No stated cut-off is given here; in the data, active means normalized growth mostly below about 0.91 (no sharp cut-off); inconclusive means no clear call, values can overlap the other calls; inactive means mostly above about 0.92. The list shows a part of the results.

Assay: chemical genetic growth profiling, strain panel (AID 1159580);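 further: tested at 20 µM; growth read once vehicle control cultures reached saturation at 30 °C; 1 = growth at the plate median or of vehicle wells; lower values mean less growth of the strain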
Conditions: growth OD

Measured: normalized growth

CCCCCCC(C)OC(=O)COc1ccc(Cl)cc1Cl (configuration not stated)
inactive: S. cerevisiae deletion strains, locus YJR075W, strain HOC1, hits give low values 0.931 | S. cerevisiae deletion strains, locus YKL009W, strain mrt4, hits give low values 0.992 | S. cerevisiae deletion strains, locus YKL068W, hits give low values 0.998 | S. cerevisiae deletion strains, locus YKL085W, strain MDH1 (second series), hits give low values 0.984 | S. cerevisiae deletion strains, locus YKL085W, strain MDH1, hits give low values 0.984 | S. cerevisiae deletion strains, locus YKL160W, strain elf1, hits give low values 0.996 | S. cerevisiae deletion strains, locus YKL190W, strain CNB1, hits give low values 0.997 | S. cerevisiae deletion strains, locus YKR001C, strain vps1, hits give low values 0.998 | S. cerevisiae deletion strains, locus YKR026C, strain gcn3, hits give low values 0.989 | S. cerevisiae deletion strains, locus YKR091W, strain srl3, hits give low values 0.993 | S. cerevisiae deletion strains, locus YLL001W, strain dnm1, hits give low values 0.991 | S. cerevisiae deletion strains, locus YLL026W, hits give low values 0.986 | S. cerevisiae deletion strains, locus YLL041C, strain sdh2, hits give low values 0.994 | S. cerevisiae deletion strains, locus YLR027C, strain aat2, hits give low values 0.995 | S. cerevisiae deletion strains, locus YLR039C, strain RIC1, hits give low values 0.893 | S. cerevisiae deletion strains, locus YLR058C, strain SHM2, hits give low values 0.996 | S. cerevisiae deletion strains, locus YLR102C, strain apc9, hits give low values 1 | S. cerevisiae deletion strains, locus YLR113W, strain HOG1, hits give low values 0.961 | S. cerevisiae deletion strains, locus YLR221C, strain rsa3, hits give low values 0.989 | S. cerevisiae deletion strains, locus YLR258W, strain gsy2, hits give low values 0.981 | S. cerevisiae deletion strains, locus YLR262C, strain YPT6 (second series), hits give low values 0.971 | S. cerevisiae deletion strains, locus YLR262C, strain YPT6, hits give low values 0.983 | S. cerevisiae deletion strains, locus YLR268W, strain sec22, hits give low values 0.997 | S. cerevisiae deletion strains, locus YLR320W, strain mms22, hits give low values 0.982 | S. cerevisiae deletion strains, locus YLR330W, strain CHS5, hits give low values 0.992 | S. cerevisiae deletion strains, locus YLR342W, strain FKS1 (second series), hits give low values 1.01 | S. cerevisiae deletion strains, locus YLR342W, strain FKS1, hits give low values 0.987 | S. cerevisiae deletion strains, locus YLR357W, strain rsc2, hits give low values 1.01 | S. cerevisiae deletion strains, locus YLR370C, strain arc18, hits give low values 0.994 | S. cerevisiae deletion strains, locus YLR371W, strain rom2, hits give low values 0.997 | S. cerevisiae deletion strains, locus YLR384C, strain iki3, hits give low values 0.993 | S. cerevisiae deletion strains, locus YLR418C, strain cdc73, hits give low values 0.965 | S. cerevisiae deletion strains, locus YML016C, strain PPZ1, hits give low values 0.997 | S. cerevisiae deletion strains, locus YML032C, strain rad52, hits give low values 1.01 | S. cerevisiae deletion strains, locus YML120C, strain ndi1, hits give low values 0.983 | S. cerevisiae deletion strains, locus YML124C, strain tub3, hits give low values 0.998 | S. cerevisiae deletion strains, locus YMR058W, strain fet3, hits give low values 0.994 | S. cerevisiae deletion strains, locus YMR078C, strain ctf18, hits give low values 1.01 | S. cerevisiae deletion strains, locus YMR125W, strain sto1, hits give low values 0.983 | S. cerevisiae deletion strains, locus YMR129W, hits give low values 0.994 | S. cerevisiae deletion strains, locus YMR205C, strain PFK2, hits give low values 0.968 | S. cerevisiae deletion strains, locus YMR223W, strain ubp8, hits give low values 0.989 | S. cerevisiae deletion strains, locus YMR231W, strain pep5, hits give low values 0.993 | S. cerevisiae deletion strains, locus YMR263W, strain SAP30, hits give low values 0.984 | S. cerevisiae deletion strains, locus YMR307W, strain GAS1, hits give low values 0.869 | S. cerevisiae deletion strains, locus YNL067W, strain RPL9B, hits give low values 0.985 | S. cerevisiae deletion strains, locus YNL071W, strain lat1, hits give low values 0.982 | S. cerevisiae deletion strains, locus YNL128W, strain TEP1, hits give low values 0.987 | S. cerevisiae deletion strains, locus YNL153C, strain GIM3, hits give low values 0.996 | S. cerevisiae deletion strains, locus YNL183C, strain NPR1, hits give low values 0.96 | S. cerevisiae deletion strains, locus YNL209W, strain ssb2, hits give low values 0.995 | S. cerevisiae deletion strains, locus YNL233W, strain BNI4, hits give low values 0.989 | S. cerevisiae deletion strains, locus YNL248C, strain rpa49, hits give low values 0.984 | S. cerevisiae deletion strains, locus YNL250W, strain rad50, hits give low values 1 | S. cerevisiae deletion strains, locus YNL271C, strain bni1, hits give low values 1 | S. cerevisiae deletion strains, locus YNL298W, strain CLA4, hits give low values 1 | S. cerevisiae deletion strains, locus YNL307C, strain MCK1, hits give low values 0.993 | S. cerevisiae deletion strains, locus YNL322C, strain KRE1 (second series), hits give low values 0.992 | S. cerevisiae deletion strains, locus YNL322C, strain KRE1, hits give low values 0.992 | S. cerevisiae deletion strains, locus YNR049C, strain mso1, hits give low values 0.984 | S. cerevisiae deletion strains, locus YNR052C, strain pop2, hits give low values 1.01 | S. cerevisiae deletion strains, locus YOL006C, strain TOP1, hits give low values 0.905 | S. cerevisiae deletion strains, locus YOL012C, strain htz1 0.707 | S. cerevisiae deletion strains, locus YOL147C, strain pex11, hits give low values 1 | S. cerevisiae deletion strains, locus YOR001W, strain rrp6, hits give low values 0.995 | S. cerevisiae deletion strains, locus YOR061W, strain CKA2, hits give low values 0.981 | S. cerevisiae deletion strains, locus YOR069W, strain VPS5, hits give low values 0.979 | S. cerevisiae deletion strains, locus YOR070C, strain gyp1, hits give low values 0.985 | S. cerevisiae deletion strains, locus YOR080W, strain dia2, hits give low values 0.995 | S. cerevisiae deletion strains, locus YOR083W, strain WHI5, hits give low values 0.999 | S. cerevisiae deletion strains, locus YOR106W, strain vam3, hits give low values 0.958 | S. cerevisiae deletion strains, locus YOR136W, strain idh2, hits give low values 1.01 | S. cerevisiae deletion strains, locus YOR144C, strain elg1, hits give low values 1.01 | S. cerevisiae deletion strains, locus YOR184W, strain ser1, hits give low values 0.991 | S. cerevisiae deletion strains, locus YOR231W, strain MKK1, hits give low values 1.04 | S. cerevisiae deletion strains, locus YOR265W, strain rbl2, hits give low values 0.991 | S. cerevisiae deletion strains, locus YOR270C, strain vph1, hits give low values 0.953 | S. cerevisiae deletion strains, locus YOR290C, strain snf2, hits give low values 0.995 | S. cerevisiae deletion strains, locus YOR316C, strain cot1, hits give low values 1 | S. cerevisiae deletion strains, locus YPL051W, strain arl3, hits give low values 0.989 | S. cerevisiae deletion strains, locus YPL055C, strain LGE1, hits give low values 0.94 | S. cerevisiae deletion strains, locus YPL078C, strain atp4, hits give low values 0.988 | S. cerevisiae deletion strains, locus YPL106C, strain sse1, hits give low values 1.01 | S. cerevisiae deletion strains, locus YPL240C, strain hsp82, hits give low values 1 | S. cerevisiae deletion strains, locus YPL241C, strain CIN2, hits give low values 0.995 | S. cerevisiae deletion strains, locus YPL256C, strain CLN2, hits give low values 1.01 | S. cerevisiae deletion strains, locus YPR119W, strain clb2, hits give low values 1 | S. cerevisiae deletion strains, locus YPR141C, strain kar3, hits give low values 0.995 | S. cerevisiae deletion strains, locus YPR163C, strain tif3, hits give low values 1.01 | S. cerevisiae deletion strains, locus YPR167C, strain met16, hits give low values 1 | S. cerevisiae deletion strains, strain wtn01, hits give low values 1 | S. cerevisiae strains, strain wild type, hits give low values 0.981
